The values below come from publication PMC7862700, “An all-to-all approach to the identification of sequence-specific readers for epigenetic DNA modifications on cytosine”.

Assay in all cases: DAPPL (digital affinity profiling via proximity ligation, sequencing); 10 mM Tris-HCl pH 7.5, 50 mM NaCl, 1 mM DTT, 4% glycerol, room temperature, 30 min; GST-TFs on glutathione beads, 16-mer random dsDNA library, 0.1% formaldehyde crosslink after washing; high values mean tight binding
In one experiment the target is T1, FEV (Homo sapiens, UniProt Q99581 1-238).
T1 sequence: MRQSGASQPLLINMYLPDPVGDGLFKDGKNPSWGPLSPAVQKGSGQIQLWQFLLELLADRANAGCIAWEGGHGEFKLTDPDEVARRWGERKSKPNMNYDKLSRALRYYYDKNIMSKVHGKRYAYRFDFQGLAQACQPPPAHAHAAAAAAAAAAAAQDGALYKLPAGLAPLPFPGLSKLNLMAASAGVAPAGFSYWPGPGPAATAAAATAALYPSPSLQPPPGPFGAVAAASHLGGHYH
The following applies: protein: recombinant; tags: N-terminal GST; dsDNA, one strand shown. In short, it runs like this:
(§1)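 Human transcription factors were made in yeast as GST fusions, captured on glutathione beads and barcoded with DNA. With a tag-only sample included, the pool was incubated with 200 nmole of a random double-stranded 16-mer DNA library in Tris/NaCl/DTT/glycerol buffer at room temperature for 30 min, then crosslinked with 0.1% formaldehyde after washing, ligated by proximity, amplified and sequenced. For binding signal, each hexamer's read frequency for a factor is divided by its frequency for the tag-only sample.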

The next experiment has as its target ETV5 (Homo sapiens, UniProt P41161 1-510). The settings on record: protein: recombinant; tags: N-terminal GST; dsDNA, one strand shown. In short, it runs like this:
as §1

Another experiment deals with HSF1 (Homo sapiens, UniProt Q00613 1-529). The settings on record: protein: recombinant; tags: N-terminal GST; chain copies: 3; dsDNA, one strand shown. Summed up:
as §1

Another experiment addresses T2, SPIC (Homo sapiens, UniProt Q8N5J4 1-248).
T2 sequence: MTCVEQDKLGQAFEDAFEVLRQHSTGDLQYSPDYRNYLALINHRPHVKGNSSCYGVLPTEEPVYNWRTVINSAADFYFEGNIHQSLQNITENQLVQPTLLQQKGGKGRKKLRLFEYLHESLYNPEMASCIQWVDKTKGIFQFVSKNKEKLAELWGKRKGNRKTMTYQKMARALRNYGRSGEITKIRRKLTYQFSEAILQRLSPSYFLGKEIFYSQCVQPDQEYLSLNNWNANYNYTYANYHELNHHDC
The following applies: protein: recombinant; tags: N-terminal GST; dsDNA, one strand shown. Summed up:
as §1

The next experiment deals with ELF4 (Homo sapiens, UniProt Q99607 1-663). The following applies: protein: recombinant; tags: N-terminal GST; dsDNA, one strand shown. In short, it runs like this: as §1
A further experiment has as its target T3, ELK4 (Homo sapiens, UniProt P28324-2 1-405).
T3 sequence: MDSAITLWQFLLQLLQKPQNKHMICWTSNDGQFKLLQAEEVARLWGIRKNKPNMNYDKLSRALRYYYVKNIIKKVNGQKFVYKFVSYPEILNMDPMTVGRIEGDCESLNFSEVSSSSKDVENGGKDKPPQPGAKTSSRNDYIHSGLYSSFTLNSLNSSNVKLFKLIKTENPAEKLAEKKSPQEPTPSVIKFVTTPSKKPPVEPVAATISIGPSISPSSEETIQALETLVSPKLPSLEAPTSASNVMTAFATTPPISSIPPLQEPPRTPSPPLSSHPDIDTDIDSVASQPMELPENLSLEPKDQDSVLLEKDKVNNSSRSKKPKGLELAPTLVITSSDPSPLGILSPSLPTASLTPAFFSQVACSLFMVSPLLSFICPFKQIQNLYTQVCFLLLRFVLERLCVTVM
The following applies: protein: recombinant; tags: N-terminal GST; dsDNA, one strand shown. Summed up: as §1

In another experiment the target is T4, ETV2 (Homo sapiens, UniProt O00321 1-342).
T4 sequence: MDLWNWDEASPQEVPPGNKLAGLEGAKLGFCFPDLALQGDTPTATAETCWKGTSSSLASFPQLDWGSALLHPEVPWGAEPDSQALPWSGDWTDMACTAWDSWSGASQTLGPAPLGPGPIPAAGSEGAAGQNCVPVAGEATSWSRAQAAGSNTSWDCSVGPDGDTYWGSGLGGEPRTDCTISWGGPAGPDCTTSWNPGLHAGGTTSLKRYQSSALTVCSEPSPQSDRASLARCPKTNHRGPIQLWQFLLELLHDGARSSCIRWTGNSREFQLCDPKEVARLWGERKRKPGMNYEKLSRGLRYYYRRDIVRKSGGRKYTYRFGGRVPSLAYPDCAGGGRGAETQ
The settings on record: protein: recombinant; tags: N-terminal GST; dsDNA, one strand shown. In short, it runs like this:
as §1

For the next experiment, the target named is T5, ELF3 (Homo sapiens, UniProt P78545 1-371).
T5 sequence: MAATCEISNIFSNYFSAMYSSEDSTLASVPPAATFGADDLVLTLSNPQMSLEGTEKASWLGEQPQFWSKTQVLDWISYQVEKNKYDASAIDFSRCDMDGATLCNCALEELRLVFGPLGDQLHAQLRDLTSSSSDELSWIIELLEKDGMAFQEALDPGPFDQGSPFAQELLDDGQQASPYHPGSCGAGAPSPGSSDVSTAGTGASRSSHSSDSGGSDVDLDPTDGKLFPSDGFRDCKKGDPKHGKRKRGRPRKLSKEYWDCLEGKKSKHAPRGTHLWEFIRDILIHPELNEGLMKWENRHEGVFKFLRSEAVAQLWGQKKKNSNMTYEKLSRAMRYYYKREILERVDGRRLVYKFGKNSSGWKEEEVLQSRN
The following applies: protein: recombinant; tags: N-terminal GST; dsDNA, one strand shown. Summed up: as §1

For a further experiment, the target named is CRX (Homo sapiens, UniProt O43186 1-299). The settings on record: protein: recombinant; tags: N-terminal GST; dsDNA, one strand shown. Summed up: as §1
The target of the next experiment is ETV1 (Homo sapiens, UniProt P50549 1-477). The settings on record: protein: recombinant; tags: N-terminal GST; dsDNA, one strand shown. In short, it runs like this:
as §1

A further experiment deals with T6, ERF (Homo sapiens, UniProt P50548 1-548).
T6 sequence: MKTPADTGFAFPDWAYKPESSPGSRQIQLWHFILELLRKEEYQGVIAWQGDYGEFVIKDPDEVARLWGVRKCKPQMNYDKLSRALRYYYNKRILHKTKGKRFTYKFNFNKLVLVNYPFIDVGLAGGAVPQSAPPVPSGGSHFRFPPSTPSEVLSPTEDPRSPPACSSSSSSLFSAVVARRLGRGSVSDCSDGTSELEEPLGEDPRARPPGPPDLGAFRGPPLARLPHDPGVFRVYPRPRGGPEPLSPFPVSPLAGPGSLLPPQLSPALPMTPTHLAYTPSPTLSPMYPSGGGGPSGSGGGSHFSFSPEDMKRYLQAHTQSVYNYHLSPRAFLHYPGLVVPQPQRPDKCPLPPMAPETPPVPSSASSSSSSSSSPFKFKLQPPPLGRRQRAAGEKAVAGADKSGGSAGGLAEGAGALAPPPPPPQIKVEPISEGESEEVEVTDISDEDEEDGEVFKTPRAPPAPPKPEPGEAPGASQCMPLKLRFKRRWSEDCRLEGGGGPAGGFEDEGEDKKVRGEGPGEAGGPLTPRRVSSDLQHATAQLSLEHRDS
The settings on record: protein: recombinant; tags: N-terminal GST; dsDNA, one strand shown. Summed up:
as §1

A further experiment deals with T7, ETV3L (Homo sapiens, UniProt Q6ZN32 1-361).
T7 sequence: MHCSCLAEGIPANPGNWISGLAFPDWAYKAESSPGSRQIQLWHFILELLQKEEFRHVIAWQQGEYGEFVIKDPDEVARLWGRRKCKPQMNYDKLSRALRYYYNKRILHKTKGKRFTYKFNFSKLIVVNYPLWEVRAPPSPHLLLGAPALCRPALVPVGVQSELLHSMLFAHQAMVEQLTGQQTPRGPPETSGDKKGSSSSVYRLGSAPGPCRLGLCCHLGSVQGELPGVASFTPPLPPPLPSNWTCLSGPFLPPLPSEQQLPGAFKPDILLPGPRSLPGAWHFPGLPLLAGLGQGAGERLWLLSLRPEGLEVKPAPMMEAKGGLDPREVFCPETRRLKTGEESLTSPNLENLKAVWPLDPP
The following applies: protein: recombinant; tags: N-terminal GST; dsDNA, one strand shown. In short, it runs like this:
as §1

A further experiment deals with T8, ETS2 (Homo sapiens, UniProt P15036 1-469).
T8 sequence: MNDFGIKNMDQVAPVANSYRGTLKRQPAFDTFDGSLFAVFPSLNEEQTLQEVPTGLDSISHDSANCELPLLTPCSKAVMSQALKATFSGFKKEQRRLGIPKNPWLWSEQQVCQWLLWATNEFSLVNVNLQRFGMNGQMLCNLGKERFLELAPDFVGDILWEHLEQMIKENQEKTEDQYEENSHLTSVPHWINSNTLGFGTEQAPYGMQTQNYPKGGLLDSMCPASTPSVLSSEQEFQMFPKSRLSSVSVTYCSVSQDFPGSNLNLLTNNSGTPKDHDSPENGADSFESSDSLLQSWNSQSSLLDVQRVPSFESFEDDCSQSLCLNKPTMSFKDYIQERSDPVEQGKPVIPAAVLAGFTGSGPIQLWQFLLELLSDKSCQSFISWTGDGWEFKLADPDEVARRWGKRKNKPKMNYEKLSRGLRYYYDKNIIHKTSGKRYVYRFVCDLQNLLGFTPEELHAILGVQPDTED
The settings on record: protein: recombinant; tags: N-terminal GST; dsDNA, one strand shown. In short, it runs like this:
as §1

For a further experiment, the target named is T9, SPDEF (Homo sapiens, UniProt O95238 1-335).
T9 sequence: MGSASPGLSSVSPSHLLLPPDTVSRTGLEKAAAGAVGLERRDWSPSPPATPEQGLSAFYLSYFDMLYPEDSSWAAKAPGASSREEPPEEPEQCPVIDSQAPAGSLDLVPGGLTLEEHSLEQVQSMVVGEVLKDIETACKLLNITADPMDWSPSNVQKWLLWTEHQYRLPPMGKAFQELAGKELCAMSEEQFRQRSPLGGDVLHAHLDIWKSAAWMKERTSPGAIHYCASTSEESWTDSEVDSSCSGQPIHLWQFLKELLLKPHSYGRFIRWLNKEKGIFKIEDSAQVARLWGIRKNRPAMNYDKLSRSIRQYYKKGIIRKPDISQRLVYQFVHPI
The settings on record: protein: recombinant; tags: N-terminal GST; dsDNA, one strand shown. In short, it runs like this:
as §1

The target of the next experiment is T10, ETV7 (Homo sapiens, UniProt Q9Y603 1-341).
T10 sequence: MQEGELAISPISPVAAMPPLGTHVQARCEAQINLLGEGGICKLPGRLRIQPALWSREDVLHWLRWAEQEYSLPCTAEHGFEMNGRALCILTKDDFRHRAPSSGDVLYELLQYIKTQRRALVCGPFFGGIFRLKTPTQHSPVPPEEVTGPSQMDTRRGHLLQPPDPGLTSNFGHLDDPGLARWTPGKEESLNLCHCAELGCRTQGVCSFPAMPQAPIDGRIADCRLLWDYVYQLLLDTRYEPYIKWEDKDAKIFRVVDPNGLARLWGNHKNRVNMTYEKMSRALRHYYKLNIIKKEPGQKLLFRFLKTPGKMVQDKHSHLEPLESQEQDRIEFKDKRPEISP
The following applies: protein: recombinant; tags: N-terminal GST; dsDNA, one strand shown. Summed up: as §1

For another experiment, the target named is T11, ELF5 (Homo sapiens, UniProt Q9UKW6-2 1-255).
T11 sequence: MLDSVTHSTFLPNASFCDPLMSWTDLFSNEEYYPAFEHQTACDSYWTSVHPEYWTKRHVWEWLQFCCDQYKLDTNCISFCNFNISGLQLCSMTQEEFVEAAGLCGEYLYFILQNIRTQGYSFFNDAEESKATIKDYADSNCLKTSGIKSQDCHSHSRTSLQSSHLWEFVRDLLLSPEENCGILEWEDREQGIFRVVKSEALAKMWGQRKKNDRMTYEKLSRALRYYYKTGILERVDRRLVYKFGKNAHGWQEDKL
The settings on record: protein: recombinant; tags: N-terminal GST; dsDNA, one strand shown. Summed up:
as §1

The target of a further experiment is T12, ETV3 (Homo sapiens, UniProt P41162-2 1-143).
T12 sequence: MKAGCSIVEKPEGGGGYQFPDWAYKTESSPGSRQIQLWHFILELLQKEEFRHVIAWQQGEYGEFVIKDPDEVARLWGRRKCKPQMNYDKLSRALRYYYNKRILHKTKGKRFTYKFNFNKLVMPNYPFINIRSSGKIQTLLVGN
The following applies: protein: recombinant; tags: N-terminal GST; dsDNA, one strand shown. In short, it runs like this: as §1

The next experiment has as its target ETV6 (Homo sapiens, UniProt P41212 1-452). The settings on record: protein: recombinant; tags: N-terminal GST; dsDNA, one strand shown. Summed up: as §1

Sequence of ELF4 (Q99607 whole entry): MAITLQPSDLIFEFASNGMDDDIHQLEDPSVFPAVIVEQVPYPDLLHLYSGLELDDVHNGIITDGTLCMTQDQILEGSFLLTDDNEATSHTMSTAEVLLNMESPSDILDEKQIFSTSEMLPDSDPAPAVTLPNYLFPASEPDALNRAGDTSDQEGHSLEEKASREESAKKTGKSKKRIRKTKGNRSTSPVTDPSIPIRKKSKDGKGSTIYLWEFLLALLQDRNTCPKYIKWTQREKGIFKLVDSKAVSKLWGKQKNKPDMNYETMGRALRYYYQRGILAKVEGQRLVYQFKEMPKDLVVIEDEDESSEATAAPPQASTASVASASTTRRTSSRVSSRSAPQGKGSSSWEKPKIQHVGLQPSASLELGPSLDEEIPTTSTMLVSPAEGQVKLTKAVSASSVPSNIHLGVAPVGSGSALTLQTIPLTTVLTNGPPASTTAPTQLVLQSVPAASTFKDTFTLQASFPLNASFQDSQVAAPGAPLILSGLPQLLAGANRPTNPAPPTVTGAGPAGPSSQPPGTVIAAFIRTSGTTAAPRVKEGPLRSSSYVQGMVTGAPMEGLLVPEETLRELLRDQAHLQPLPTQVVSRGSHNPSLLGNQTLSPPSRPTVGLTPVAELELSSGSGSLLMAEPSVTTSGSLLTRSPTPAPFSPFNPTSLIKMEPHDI
Sequence of HSF1 (Q00613 whole entry): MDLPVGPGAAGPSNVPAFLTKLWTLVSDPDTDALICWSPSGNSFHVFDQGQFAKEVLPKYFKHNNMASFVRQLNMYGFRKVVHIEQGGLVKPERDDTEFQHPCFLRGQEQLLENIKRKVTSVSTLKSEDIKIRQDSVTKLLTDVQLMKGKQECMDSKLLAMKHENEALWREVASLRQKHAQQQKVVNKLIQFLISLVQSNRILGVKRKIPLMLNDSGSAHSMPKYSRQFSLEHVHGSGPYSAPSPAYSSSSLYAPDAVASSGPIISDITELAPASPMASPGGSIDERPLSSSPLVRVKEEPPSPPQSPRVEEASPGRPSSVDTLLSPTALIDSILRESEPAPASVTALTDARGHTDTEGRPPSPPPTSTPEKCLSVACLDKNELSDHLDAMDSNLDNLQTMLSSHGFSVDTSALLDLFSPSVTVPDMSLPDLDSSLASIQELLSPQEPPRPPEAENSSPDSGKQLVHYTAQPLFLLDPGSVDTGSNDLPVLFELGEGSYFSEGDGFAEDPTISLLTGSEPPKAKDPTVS
Sequence of ETV5 (P41161 whole entry): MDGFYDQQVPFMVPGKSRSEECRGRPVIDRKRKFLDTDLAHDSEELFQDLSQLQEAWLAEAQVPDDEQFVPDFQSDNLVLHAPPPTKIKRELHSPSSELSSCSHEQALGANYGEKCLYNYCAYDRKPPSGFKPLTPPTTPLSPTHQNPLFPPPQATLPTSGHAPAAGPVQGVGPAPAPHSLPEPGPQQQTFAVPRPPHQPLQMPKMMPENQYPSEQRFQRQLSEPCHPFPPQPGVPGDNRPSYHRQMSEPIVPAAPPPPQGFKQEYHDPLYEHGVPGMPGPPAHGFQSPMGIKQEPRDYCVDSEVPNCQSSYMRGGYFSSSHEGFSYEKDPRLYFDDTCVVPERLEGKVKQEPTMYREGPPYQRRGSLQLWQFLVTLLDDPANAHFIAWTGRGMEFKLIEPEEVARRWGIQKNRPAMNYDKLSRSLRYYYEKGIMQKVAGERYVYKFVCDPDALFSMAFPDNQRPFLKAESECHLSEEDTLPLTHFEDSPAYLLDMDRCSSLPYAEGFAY
Sequence of ETV6 (P41212 whole entry): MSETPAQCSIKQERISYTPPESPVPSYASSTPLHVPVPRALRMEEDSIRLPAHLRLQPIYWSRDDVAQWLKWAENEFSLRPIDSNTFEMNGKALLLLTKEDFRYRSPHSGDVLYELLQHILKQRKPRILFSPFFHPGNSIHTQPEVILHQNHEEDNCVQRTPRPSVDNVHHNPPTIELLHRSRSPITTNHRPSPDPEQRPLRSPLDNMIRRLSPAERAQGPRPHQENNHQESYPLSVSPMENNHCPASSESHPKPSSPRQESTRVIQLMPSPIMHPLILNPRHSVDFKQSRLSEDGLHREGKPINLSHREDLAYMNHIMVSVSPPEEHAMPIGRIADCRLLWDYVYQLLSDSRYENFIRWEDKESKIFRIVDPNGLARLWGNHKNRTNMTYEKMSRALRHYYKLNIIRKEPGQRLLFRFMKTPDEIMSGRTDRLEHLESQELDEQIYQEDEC
Sequence of CRX (O43186 whole entry): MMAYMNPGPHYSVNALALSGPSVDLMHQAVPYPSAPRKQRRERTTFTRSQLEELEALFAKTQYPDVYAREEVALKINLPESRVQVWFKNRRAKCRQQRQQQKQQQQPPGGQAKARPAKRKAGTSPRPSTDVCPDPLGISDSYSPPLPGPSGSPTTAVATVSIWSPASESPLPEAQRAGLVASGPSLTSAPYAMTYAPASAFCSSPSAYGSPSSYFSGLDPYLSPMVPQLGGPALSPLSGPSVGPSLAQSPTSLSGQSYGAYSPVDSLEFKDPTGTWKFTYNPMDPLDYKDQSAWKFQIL
Sequence of ETV1 (P50549 whole entry): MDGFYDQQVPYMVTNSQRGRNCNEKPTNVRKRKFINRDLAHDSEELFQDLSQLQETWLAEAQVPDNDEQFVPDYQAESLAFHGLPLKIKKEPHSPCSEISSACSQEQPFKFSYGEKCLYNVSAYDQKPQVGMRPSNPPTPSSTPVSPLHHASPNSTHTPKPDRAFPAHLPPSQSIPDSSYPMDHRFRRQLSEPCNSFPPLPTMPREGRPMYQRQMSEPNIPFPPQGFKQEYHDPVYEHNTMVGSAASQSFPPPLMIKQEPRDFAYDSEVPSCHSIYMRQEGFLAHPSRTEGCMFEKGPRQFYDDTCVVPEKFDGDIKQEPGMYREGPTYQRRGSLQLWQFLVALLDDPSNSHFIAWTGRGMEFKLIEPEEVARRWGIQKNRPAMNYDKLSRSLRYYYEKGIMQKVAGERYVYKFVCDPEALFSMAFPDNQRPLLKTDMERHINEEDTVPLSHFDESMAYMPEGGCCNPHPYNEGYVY

As to CCTTAG, the binding signal is 1.28 fold enrichment (6-mer frequency, TF over GST control) with FEV; 1.18 fold enrichment (6-mer frequency, TF over GST control) in the experiment with ETV5; 1.2 fold enrichment (6-mer frequency, TF over GST control) with HSF1; 1.36 fold enrichment (6-mer frequency, TF over GST control) with SPIC; 1.34 fold enrichment (6-mer frequency, TF over GST control) with ELF4; 1.34 fold enrichment (6-mer frequency, TF over GST control) with ELK4. The binding signal in the experiment with ETV2 is 1.32 fold enrichment (6-mer frequency, TF over GST control); with ELF3, 1.05 fold enrichment (6-mer frequency, TF over GST control); with CRX, 1.28 fold enrichment (6-mer frequency, TF over GST control); with ETV1, 1.22 fold enrichment (6-mer frequency, TF over GST control); in the experiment with ERF, 1.22 fold enrichment (6-mer frequency, TF over GST control); in the experiment with ETV3L, 1.26 fold enrichment (6-mer frequency, TF over GST control). Also, the binding signal was 1.27 fold enrichment (6-mer frequency, TF over GST control) with ETS2; 1.24 fold enrichment (6-mer frequency, TF over GST control) with SPDEF; 1.21 fold enrichment (6-mer frequency, TF over GST control) with ETV7; 1.29 fold enrichment (6-mer frequency, TF over GST control) with ELF5; 1.27 fold enrichment (6-mer frequency, TF over GST control) in the experiment with ETV3; 1.23 fold enrichment (6-mer frequency, TF over GST control) with ETV6.
